Screening results as filed in PubChem.
SUMO HTRF inh = inhibitors of human SUMOylation (UBC9); AID 2006; inhibition, % at 35 µM; P63279; hit rate 0.36% among 290,000; HTRF SUMOylation assay, SAE1/SAE2 + UBC9, in vitro; in the data active = inhibition above about 50%, passing the limit was not always enough
Target sequence (P63279 whole entry, looked up): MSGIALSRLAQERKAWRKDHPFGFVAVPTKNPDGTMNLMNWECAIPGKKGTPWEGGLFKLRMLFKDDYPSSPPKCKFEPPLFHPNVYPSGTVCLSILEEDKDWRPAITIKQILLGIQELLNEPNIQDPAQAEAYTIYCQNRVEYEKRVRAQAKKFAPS
UBC13 polyUb = blocks human UBC13 polyubiquitin chain formation; P61088; TR-FRET; inhibition, % at 20 µM; hit rate 0.47% among 330,000; AID 485273; in the data active = inhibition above about 45%, passing the limit was not always enough
Target sequence (P61088 whole entry, looked up): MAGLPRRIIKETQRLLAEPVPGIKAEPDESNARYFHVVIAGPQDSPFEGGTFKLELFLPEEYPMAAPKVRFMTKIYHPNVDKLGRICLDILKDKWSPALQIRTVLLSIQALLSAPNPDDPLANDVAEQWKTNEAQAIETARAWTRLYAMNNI
HGIII-sPLA2 inh = Blocks human group III sPLA2 activity; Q9NZ20; QFRET BODIPY PC-A2 liposome hydrolysis, fluorescence; inhibition, % at 12.2 µM; hit rate 0.56% among 370,000; AID 743126;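 active = inhibition above mean plus 3 SD of compounds lying within the high and low control bounds, cut at about 19% in these data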;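 also: 0% = median of test compound wells and 100% = no enzyme DMSO wells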
GRIN3A LBD mod = NR3A (human) ligand-binding domain modulation. NR3A LBD differential scanning fluorimetry, Tm shift; 0% = protein alone, 100% = glycine-bound protein. Tm shift relative to glycine control, % at 25 µM. hit rate 2.5% among 340,000. AID 1259313;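 active = melting temperature shift of at least 10% of the positive control shift, at one fixed dose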
hGIII sPLA2 conf = human GIII-sPLA2 inhibition, confirmation | shares compounds with HGIII-sPLA2 inh | recombinant hGIII-sPLA2, BODIPY PC-A2 QFRET fluorescence | inhibition, % at 12.2 µM | hit rate 34% among 2,000 | AID 743280;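 active = mean inhibition across triplicates above the hit cutoff set in the earlier primary screen, cut at about 19% in these data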;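 also: 0% = enzyme with DMSO and 100% = DMSO wells lacking enzyme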
BODIPY interf = counter-screen for HGIII-sPLA2 inhibitors: 535nm fluorescence interference; shares compounds with HGIII-sPLA2 inh; BODIPY FL product fluorescence interference, QFRET; inhibition, % at 12.2 µM; hit rate 8.5% among 2,000; AID 743282;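 active = average inhibition above the solvent-only control mean plus 3 SD, cut at about 6% in these data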;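 also: 0% = DMSO with substrate plus product and 100% = DMSO with substrate alone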
BODIPY interf DR = 535nm optical interference dose response, HGIII-sPLA2 counter-screen; shares compounds with HGIII-sPLA2 inh; BODIPY FL product fluorescence interference, cell-free; IC50, µM; 240 tested, under 10 active; AID 743455;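 active = IC50 at or below 10 µM; inactive = IC50 above 10 µM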
Active calls of the source: *; . = not tested or not shown; ! = not active in a repeat. Shown are actives, neighbours in structure and some others; about 3.3% of the full set was active somewhere.

SMILES	SUMO HTRF inh	UBC13 polyUb	HGIII-sPLA2 inh	GRIN3A LBD mod	hGIII sPLA2 conf	BODIPY interf	others
CC1CCCN(S(=O)(=O)c2ccc(C(=O)Nc3nnc(C4CC4)o3)cc2)C1 (stereo not given)	-13	-11	-6	-1	.	.
CC(NCc1ccco1)C(=O)N1CCN(c2cccc(C(F)(F)F)c2)CC1 (stereo not given)	.	.	-1	.	.	.
COc1cccc(-c2nc(-c3ccccc3)c3ccc(Cl)cc3n2)c1	.	.	20*	.	-3	-6
N#Cc1ccccc1Cn1c(=O)n(CCCC(=O)NCc2ccc3c(c2)OCO3)c(=O)c2ccccc21	-6	1	21*	2	-2	-10
C[C@@H](N)C(=O)Nc1ccc(Cl)cc1C(=O)c1ccc[nH]1	.	.	0	.	.	.
CC(C)CC(N)c1csc(NC(=O)Nc2ccccc2C(C)C)n1 (stereo not given)	.	.	22*	.	3	-21
O=C1C=CC(=O)N1c1ccc(O)cc1	-9	1	8	1	.	.
CC1(C)Oc2ccc3ccc(=O)oc3c2C(/C=N/O)=C1Cl	2	5	21*	2	8	-5
Cc1cccc(N2CCN(S(=O)(=O)c3c(C)noc3/C=C/N(C)C)CC2)c1C	11	-17	27*	2	24*	-5
O=C(O)c1ccccc1-c1ccccc1C(=O)Nc1ccc(F)cc1	3	2	-3	2	.	.
Cc1ccc2c(c1)C(=O)C(=O)N2Cc1ccc(C(F)(F)F)cc1	.	1	30*	-1	26*	3
CC(C)N1CCc2c(-c3nc4ccccc4s3)csc2C1	.	.	0	.	.	.
O=C(NC(=S)N1CCCCCC1)c1cccc([N+](=O)[O-])c1	.	1	20*	4	15	-3
CCC(C)NC(=S)N(CCc1ccccc1)Cc1cc2cc(OC)c(OC)cc2[nH]c1=O (stereo not given)	38	1	20*	0	20*	-16
Cc1ccc(-n2c(SCc3ccc(Cl)c(Cl)c3)nnc2-c2ccc(C(C)(C)C)cc2)cc1	.	.	9	.	.	.
O=C(NC1CCCCC1)O[C@H]1CC[C@@]23CCCN2C(=O)CCC[C@H]3C1	.	.	5	.	.	.
CC(C)c1ccc2c(c1)CC[C@H]1[C@](C)(CN)CCC[C@]21C	.	.	21*!	0	21*	-28
CC(=O)C1=C(C)Nc2ncnn2C1c1ccc(F)cc1 (stereo not given)	9	-2	22*	-3	11	-5
CCOc1cc(CNc2ncc(-c3ccc(OC)cc3)n2C)ccc1O	12	-7	20*	0	6	-17
CCOC(=O)C1(C)CCCCCN1C(=O)c1ccc(N(C)C)cc1 (stereo not given)	.	.	19*	.	-4	-8
CC(CCN1CCC(C(O)(c2ccccc2)c2ccccc2)CC1)Oc1cccc(F)c1 (stereo not given)	.	.	-17	.	.	.
CCOC(=O)c1c(NC(C)=O)sc2c(OC)cccc12	10	13	-7	-2	.	.
COc1ccc(-c2[nH]c(-c3ccc(C)cc3)nc2SCC(=O)Nc2nccs2)cc1	-21	-9	1	5	.	.
Cc1ccc2cc(C#N)c(SCC(=O)N3CCCc4ccccc43)nc2c1C	10	-5	20*	-1	-3	-4
COC(=O)c1c(NC(=O)CSc2nc3ccccc3c(=O)n2Cc2ccco2)sc(C)c1C	0	6	19*	0	1	0
SMILES	SUMO HTRF inh	UBC13 polyUb	HGIII-sPLA2 inh	GRIN3A LBD mod	hGIII sPLA2 conf	BODIPY interf	others
CCN(CC)c1ccc(NC(=O)CSc2nc3ccccc3c(=O)n2-c2ccc(C)cc2)cc1	.	.	28*	.	30*	-11	BODIPY interf DR=>122
CSC1=NCCCN1C(=O)c1c(-c2ccccc2Cl)noc1C	16	0	22*	1	-2	-6
O=S(=O)(Nc1ccc(Cl)nn1)c1ccccc1	16	-4	6	-5	.	.
NC(=O)Cc1cn(-c2ncc(C(F)(F)F)cc2Cl)c2ccccc12	11	6	34*	0	14	-11
CNc1ccccc1C(=O)OCC(=O)N(CCOC)c1c(N)n(CC(C)C)c(=O)[nH]c1=O	.	12	20*	0	11	-8
Cc1cc(C(=O)Nc2nc(-c3ccccn3)cs2)ccc1[N+](=O)[O-]	-63	-35	26*	-13	28*	-2	BODIPY interf DR=>122
O=C(NNC(=S)NC(=O)c1ccccc1)c1cccc([N+](=O)[O-])c1	-70	-12	25*	-3	25*	-1
O=C(Nc1ccc(O)c(-c2nc3ccccc3s2)c1)c1cc(=O)c2ccccc2o1	26	-13	9	9	.	.
CC1CCC(NC(=O)C(NS(=O)(=O)c2cccc3nsnc23)C(C)C)CC1 (stereo not given)	13	-5	86*	0	-4	-7
O=C(NCCc1ccccc1)c1ccc(Sc2ccccc2Cl)c([N+](=O)[O-])c1	.	.	1	.	.	.
COc1ccc(NS(=O)(=O)c2ccc(S(=O)(=O)N3CCOCC3)cc2)cc1	10	5	-11	2	.	.
C[N+]1(CC2COC3(CCCCC3)O2)CCCC1 (stereo not given)	22	1	24*	-5	-2	-3
C=CCN1C(C(=O)OC)CN(Cc2cn(Cc3ccc(C)cc3)nn2)CCS1(=O)=O (stereo not given)	.	.	3	.	.	.
O=C(NC(=S)NCCN1CCOCC1)c1ccc(Cl)cc1Cl	-20	3	21*	2	12	-7
CCOC(=O)N1CCN(C(=O)C[C@H]2C[C@@]3(C(=O)OC)C(=C[C@H](C4CCCC4)O[C@@H]3C)N(Cc3ccco3)C2=O)CC1	.	.	-7	.	.	.
O=C(Nc1ccc2nccnc2c1)Nc1ccccc1Cl	1	-4	-2	-11	.	.
Cc1ccccc1CNC(=S)OC1CCC12CCC(c1ccccc1)CC2 (stereo not given)	.	.	4	.	.	.
COc1cc(/C=N/NC(=O)c2nc(-c3ccccc3)n(-c3ccccc3)n2)ccc1O	-13	13	-7	-2	.	.
CCN(CC)c1ccc(NC(=O)c2ccc3c(c2)OCO3)cc1	-8	2	20*	0	19	-4
COc1ccc2c(c1)N[C@@](CCNC=O)(c1[nH]c3ccccc3c1CCNC=O)C2=O	.	.	11	.	.	.
O=C(N/N=C/c1coc2ccccc2c1=O)c1ccccc1	4	3	-2	2	.	.
Nc1nc2ccccc2n1C(=O)c1ccccc1	15	3	3	-1	.	.
O=c1[nH]c(Nc2ccccc2)cc2cc(Br)ccc12	.	-68	0	-14	.	.
O=C(Nc1ccc2cccnc2c1)c1ccc(Br)cc1	5	-1	9	1	.	.
C=CCNC(=S)NNC(=O)c1csc(C)c1C	-12	-14	24*	0	21*	-7
